This is one part of a sample in which hits are shown more often than they occur.
ROS inducer: ROS inducers in U2OS cancer cells, primary screen, cell-based, H2DCF-DA fluorescence; U2OS ROS induction; ROS induction (% of piperlongumine), % at 10 µM; 46,000 compounds, 2% hits; AID 624156, 2012; in the data active = ROS induction above about 79%, passing the limit was not always enough
Numbers stand for hits.

What do the screens show for `N#Cc1c(Nc2ccccc2)sc2c(N)nc(N)nc12`?
ROS inducer: inactive

Results for C[C@@H]1CN([C@@H](C)CO)C(=O)Cc2cc(NC(=O)NC3CCCCC3)ccc2O[C@@H]1CN(C)Cc1ccccc1 ?
ROS inducer: inactive

How did Cc1ccc2nc3c(cc(C(=O)NCCN4CCOCC4)c(=N)n3CC3CCCO3)c(=O)n2c1 (stereo not given) do in these assays?
ROS inducer: inactive

How did O=C(c1ccccc1)N1CN(C(=O)c2ccccc2)CN(C(=O)c2ccccc2)C1 do in these assays?
ROS inducer: inactive

How did Cc1ccc(NC(=O)CSc2nc(C)c(C)c(=O)[nH]2)cc1 do in these assays?
ROS inducer: inactive

Results for O=c1c2ccccc2ncn1Cc1ccc(F)cc1 ?
ROS inducer: inactive

Results for CCc1ccc2c(c1)=C(c1sc(Nc3cccc(Cl)c3C)nc1O)C(=O)N=2 ?
ROS inducer: inactive

How did O=C1O[C@@H](c2ccccc2)[C@@H](c2ccccc2)N2[C@@H](c3ccccc3OCCO)[C@]3(C(=O)Nc4ccccc43)[C@@H](C(=O)O)[C@H]12 do in these assays?
ROS inducer: inactive

How did O=C(NCCN1CCCC1)c1cc(Sc2cccc(Cl)c2)nc2ccccc12 do in these assays?
ROS inducer: inactive

How did CC(N=C1CC(C)(C)CC(=O)/C1=C(O)/C=C/c1ccccc1)C(=O)O (stereo not given) do in these assays?
ROS inducer: inactive

What do the screens show for `COC(=O)C1Sc2[nH]c(=O)sc2C(c2ccc(OC)cc2)C1C(=O)OC` (stereo not given)?
ROS inducer: inactive

What do the screens show for `CCn1c(C(=O)NC2CCCCCC2)cc2oc3ccccc3c21`?
ROS inducer: inactive

How did CC(C)NC(=O)N(C)C[C@@H]1Oc2ccc(NC(=O)Nc3ccc4c(c3)OCO4)cc2CC(=O)N([C@H](C)CO)C[C@@H]1C do in these assays?
ROS inducer: inactive

How did COc1cc(C(=O)NCCC(=O)N2CCN(C)CC2)cc(OC)c1OC do in these assays?
ROS inducer: inactive

Results for O=C(Nc1ccc(-c2nc3ccccc3[nH]2)cc1)c1ccc(-c2ccccc2)cc1 ?
ROS inducer: inactive

How did COC(=O)c1sccc1N1C(=O)Nc2ccccc2N1O do in these assays?
ROS inducer: inactive

Results for C[C@H](CO)N1C[C@H](C)[C@H](CN(C)C(=O)NC2CCCCC2)Oc2ncc(/C=C/c3ccccc3)cc2C1=O ?
ROS inducer: 109.2

Results for C[C@@H]1CN([C@@H](C)CO)C(=O)c2cc(NC(=O)NC3CCCCC3)ccc2O[C@H]1CN(C)Cc1ccc(Oc2ccccc2)cc1 ?
ROS inducer: inactive

Results for C[C@@H]1CN([C@@H](C)CO)C(=O)Cc2cc(NC(=O)Nc3ccccc3)ccc2O[C@@H]1CN(C)CC1CC1 ?
ROS inducer: inactive

Results for C[C@@H]1CCCCO[C@@H](CN(C)C(=O)Nc2ccc3c(c2)OCO3)[C@@H](C)CN([C@H](C)CO)C(=O)c2cc(NC(=O)NC3CCCCC3)ccc2O1 ?
ROS inducer: 121

What do the screens show for `C[C@H]1CN([C@@H](C)CO)C(=O)CCCn2nncc2CO[C@H]1CN(C)Cc1ccc(-c2ccccc2)cc1`?
ROS inducer: inactive

What do the screens show for `CCOc1ccc(N/C(N)=N/c2nc(C(F)(F)F)cc(C(F)(F)F)n2)cc1`?
ROS inducer: inactive

How did CC(C)NC(=O)N(C)C[C@@H]1Oc2c(NC(=O)Nc3ccc4c(c3)OCO4)cccc2C(=O)N([C@@H](C)CO)C[C@H]1C do in these assays?
ROS inducer: inactive

How did C[C@@H]1CCCCO[C@H](CN(C)C(=O)c2ccncc2)[C@@H](C)CN([C@H](C)CO)C(=O)c2cc(NC(=O)NC3CCCCC3)ccc2O1 do in these assays?
ROS inducer: 123

How did COc1ccc(/C=C/C(=O)NCC2(c3ccccc3)CCOCC2)cc1 do in these assays?
ROS inducer: inactive

What do the screens show for `COc1ccc(S(=O)(=O)Nc2ccc3c(c2)C(=O)N([C@H](C)CO)C[C@H](C)[C@H](CN(C)S(=O)(=O)c2ccc(Cl)cc2)OCCCC[C@@H](C)O3)cc1`?
ROS inducer: 91

What do the screens show for `CC(C)CCNC(=O)c1cnn2c(C(F)(F)F)cc(-c3ccco3)nc12`?
ROS inducer: 119

How did COc1ccc(-c2cnc3c(c2)C(=O)N([C@H](C)CO)C[C@H](C)[C@H](CN(C)C(=O)Nc2ccc4c(c2)OCO4)O3)cc1 do in these assays?
ROS inducer: inactive

Results for C[C@@H]1CCCCO[C@@H](CN(C)Cc2ccc(C(F)(F)F)cc2)[C@@H](C)CN([C@H](C)CO)C(=O)c2cc(NC(=O)c3ccncc3)ccc2O1 ?
ROS inducer: 98

Results for CC(C)(CN=C1NS(=O)(=O)c2ccccc21)CNC(=O)c1ccccc1Cl ?
ROS inducer: inactive

What do the screens show for `O=C(Nc1ccc(NC(=S)NC(=O)c2cc3ccccc3o2)cc1)c1ccco1`?
ROS inducer: inactive

How did CCn1c(CCNC(=O)C2CCCCC2)nc2ccccc21 do in these assays?
ROS inducer: inactive

How did O=C(NCCc1ccccc1)c1ccc(Cl)cc1 do in these assays?
ROS inducer: inactive

How did C[C@@H]1CN([C@H](C)CO)C(=O)Cc2cc(NS(=O)(=O)c3cn(C)cn3)ccc2O[C@H]1CN(C)C(=O)Nc1cccc2ccccc12 do in these assays?
ROS inducer: inactive

What do the screens show for `Cc1ccc(S(=O)(=O)N2CCC(=O)c3ccccc32)cc1`?
ROS inducer: inactive

How did C=CCN1C(=O)[C@]2(O[C@H](CCn3cc(CCO)nn3)[C@@H]([Si](C)(C)c3ccc(OC)cc3)[C@@H]2C)c2cc(N3C(=O)c4cccc5cccc3c45)ccc21 do in these assays?
ROS inducer: 97

Results for C[C@@H]1CN([C@H](C)CO)C(=O)c2cccc(NC(=O)Nc3cccc4ccccc34)c2O[C@H]1CN(C)S(=O)(=O)c1ccccc1 ?
ROS inducer: inactive

What do the screens show for `Cc1c(CCNC2=CC(=O)OC23CCCCC3)c2ccccc2n1C`?
ROS inducer: inactive

How did Cc1ccc(S(=O)(=O)N(C)C[C@@H]2Oc3ccc(NS(=O)(=O)c4ccccc4)cc3CC(=O)N([C@H](C)CO)C[C@@H]2C)cc1 do in these assays?
ROS inducer: 130

How did Cc1nc2ccc(NC(=O)C(C)(C)C(=O)Nc3ccc4nc(C)c(C)nc4c3)cc2nc1C do in these assays?
ROS inducer: inactive

How did COc1cc(/C=C/C(=O)O)cc(OC)c1OC do in these assays?
ROS inducer: inactive

What do the screens show for `CCc1ccc(Nc2nc(-c3cc4ccccc4oc3=O)cs2)cc1`?
ROS inducer: inactive

Results for CC1CCCCN1CCNc1ccc2nnc(-c3ccc(F)cc3)n2n1 (stereo not given) ?
ROS inducer: inactive

Results for CCOC(=O)c1nnn2c1nc(N(Cc1ccccc1)Cc1ccccc1)c1ccccc12 ?
ROS inducer: 173

What do the screens show for `Cc1cc2ccccc2c(=O)n1CC(=O)NCC(=O)NCC1COc2ccccc2O1` (stereo not given)?
ROS inducer: inactive

How did C[C@H]1CN([C@@H](C)CO)C(=O)Cc2cc(NC(=O)Nc3cccc4ccccc34)ccc2O[C@@H]1CN(C)Cc1ccccc1 do in these assays?
ROS inducer: inactive

How did C[C@@H]1CN([C@H](C)CO)C(=O)Cc2cc(NS(=O)(=O)c3cn(C)cn3)ccc2O[C@@H]1CN(C)C(=O)Nc1cccc2ccccc12 do in these assays?
ROS inducer: inactive

How did COc1ccc(C2C(C(=O)NC3CCCCC3)c3ccccc3C(=O)N2c2ccc(OC)cc2)cc1 (stereo not given) do in these assays?
ROS inducer: inactive

How did COc1ccc(N2CCN(CCNC(=O)c3nnc(-c4ccc5c(c4)OCO5)o3)CC2)cc1 do in these assays?
ROS inducer: inactive

What do the screens show for `COc1cc2c(N3C(=O)CCC3=O)c3c(=O)oc(C)cn3c2cc1OC`?
ROS inducer: inactive

Results for Cc1ccc(Nc2nc(N)nc(CSCCO)n2)cc1 ?
ROS inducer: inactive

What do the screens show for `CCN(CC)C(=O)c1c(NC(=O)c2cccs2)sc2c1CCCC2`?
ROS inducer: inactive

Results for COc1ccc(S(=O)(=O)N(C)C[C@H]2OCCCC[C@@H](C)Oc3ccc(NS(=O)(=O)c4ccc(Cl)cc4)cc3C(=O)N([C@H](C)CO)C[C@@H]2C)cc1 ?
ROS inducer: inactive

How did FC(F)(F)c1ccc(-c2noc(-c3ccco3)n2)cc1 do in these assays?
ROS inducer: inactive

Source: PubChem BioAssay (Broad Institute)
